In PubChem BioAssay (NCI):
This is part of a sample that, as a whole, favours compounds with a hit. Of some 79,000 tested, about 15% had one in any assay. A number with no mark means an inactive call. Activity calls are given as the source filed them. Rule as the data show it: active = growth inhibition above about 70%; inactive = the rest. Where a SMILES comes first, the peptide text is derived from it.

Assay: NCI Yeast Anticancer Drug Screen. Data for the cln2 rad14 strain (AID 165);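 also: 0% = growth equal to vehicle treated cultures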
Details: S. cerevisiae cln2 rad14 strain, at 50.0 µM, stronger effect = higher value
Outline: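 Each compound was tested on cln2 rad14 yeast. Inhibition of growth was calculated against vehicle-exposed controls.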

Going from `Cc1cnc2ccccc2c1` to `Cc1ccc(Sc2ccc3ccccc3c2)nc1`, the growth inhibition falls from 4.35% to -12.2%.

Going from `O=C(O)CS/C(=N\S(=O)(=O)c1ccccc1)Nc1cccc(Cl)c1` to `CN(c1ccccc1)S(=O)(=O)c1cccc([N+](=O)[O-])c1`, the growth inhibition falls from 12% to -9.5%.

Compared with `COc1ccccc1CC(=O)C(O)(C(F)(F)F)C(F)(F)F`, `O=C(NO)Oc1cccc2ccccc12` is higher in growth inhibition: -28.6% for the first, 6.75% for the second.

First: O=C(O)c1nc(N=Nc2ccc(S(=O)(=O)O)cc2)[nH]c1C(=O)O
Second: CC(=N\NS(=O)(=O)c1ccc(C)cc1)/C(C)=N/NS(=O)(=O)c1ccc(C)cc1
The growth inhibition of the first is lower: -30.7% for the first, 0.85% for the second.

Going from `Cc1ccc(S(=O)(=O)C(C#N)CCC(=O)c2ccc(Cl)cc2)cc1` (stereo not given) to `Cc1ccc(S(=O)(=O)C2c3nc4ccccc4cc3-c3nc4ccccc4nc32)cc1` (stereo not given), the growth inhibition falls from 9.45% to -81.8%.

First: CC(=O)/C(C)=N/Nc1ccccc1
Second: C/C=C/C(=O)N1C(=O)OC[C@@H]1c1ccccc1
The growth inhibition of the first is lower: -11% for the first, 46.6% for the second.

Compared with `N#C/C(=C\c1ccco1)C(N)=O`, `N#C/C(=C\c1ccc(C#N)cc1)C(=O)O` is lower in growth inhibition: 5.25% for the first, 2.75% for the second.

Going from `CCCCN=C1Nc2nc(=NCCCC)nc3c(Br)cc(Br)c(n23)N1` to `CNc1nc2c(C)ccc3[nH]c(NC)nc3c-2n1`, the growth inhibition falls from 23.4% to 1.95%.

Going from `Cc1c(CCC(C)C)oc2cc3oc(CCC(C)C)c(C)c3cc12` to `Clc1ccc(-c2oc(-c3ccc(Cl)cc3)c3ccccc23)cc1`, the growth inhibition falls from -4.8% to -78.2%.

First: ClC1=C(Cl)C2(Cl)C3C(c4ccc(I)cc4C4C3C3(Cl)C(Cl)=C(Cl)C4(Cl)C3(Cl)Cl)C1(Cl)C2(Cl)Cl (stereo not given)
Second: Nc1cccc(Cl)c1C(=O)O
The growth inhibition of the first is higher: 14.1% for the first, -11.7% for the second.

First: COc1ccc(Br)cc1C=Nc1ccccc1
Second: O=[N+]([O-])c1ccc(-c2cc3ccccn3c2)cc1
The growth inhibition of the first is higher: -8.05% for the first, -11.8% for the second.

Compared with `CC(=O)OC/C=C(\C)CCC=C(C)C`, `C/C(CC/C(C)=N/O)=N\O` is lower in growth inhibition: -6.65% for the first, -9.45% for the second.

Going from `O=C(O)c1c(Br)c(Br)c(Br)c(Br)c1C(=O)Nc1ccc(Br)cc1` to `CC(=O)Nc1ccc(F)c(N)c1`, the growth inhibition falls from -8.6% to -11.9%.

Compared with `Nc1nc(Cl)c2ncn(C3OC(CO)C(O)C3O)c2n1` (stereo not given), `O=C1SCC(O)=C1/C=N/Nc1nc2ccccc2o1` is higher in growth inhibition: -34.5% for the first, 31.7% for the second.

First: C=CCOC/C=C\CCOCC/C=C/COCC=C (tested in a mixture with another compound)
Second: CCCCCCCCC(O)C(O)CCCCCCCC(=O)OC (stereo not given)
The growth inhibition of the first is higher: -13.6% for the first, -105% for the second.

Going from `CC(=O)C1CCC2C3CC=C4CC(O)C=CC4(C)C3CCC12C` (stereo not given) to `CC(=O)C1(SCCO)CCC2C3CCC4=CC(=O)CCC4(C)C3CCC21C` (stereo not given), the growth inhibition falls from -1.65% to -3.35%.

Compared with `OC(c1ccccc1)C(Cc1ccccc1)N1CCCCC1` (stereo not given), `O=C(/C=C/C(=O)NCCc1ccccc1)NCCc1ccccc1` is lower in growth inhibition: -4.45% for the first, -7.45% for the second.

Compared with `CC(=O)NC(CO)C(=O)NC(Cc1ccc(O)cc1)C(=O)NCC(N)=O` (stereo not drawn) (Ac-Ser-Tyr-Gly-NH2; configuration not given here), `CCOc1ccccc1C1=CCCCCC1` is lower in growth inhibition: 18.8% for the first, -24.6% for the second.

Going from `N#CC12CC=C(c3ccccc3)N=C1NC(c1ccccc1)=CC2` (stereo not given) to `O=C(OCC(F)(F)C(F)(F)C(F)(F)C(F)(F)C(F)(F)C(F)F)OCC(F)(F)C(F)(F)C(F)(F)C(F)(F)C(F)(F)C(F)F`, the growth inhibition rises from -38.4% to -3.65%.

With `O=C(COc1ccc(Cl)cc1)Oc1c(Cl)cc(Cl)cc1Cl` the growth inhibition was 96.8% (active).
In the case of `Nc1nc(-c2cc(Br)ccc2N=NN2CCOCC2)nc2ccc(Br)cc12`, the growth inhibition is reported as 98.8% (active).

Assay: NCI Yeast Anticancer Drug Screen. Data for the bub3 strain (AID 167)
Details: S. cerevisiae bub3 mutant strain, at 50.0 µM, stronger effect = higher value
Outline: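 Screening used yeast with an engineered genetic alteration affecting cell cycle control. Compound-exposed cultures were compared with vehicle cultures, and reduced growth was taken as inhibition.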

First: Cc1cnc2ccccc2c1
Second: Cc1ccc(Sc2ccc3ccccc3c2)nc1
The growth inhibition of the first is lower: 0.45% for the first, 5.05% for the second.

Compared with `O=C(O)CS/C(=N\S(=O)(=O)c1ccccc1)Nc1cccc(Cl)c1`, `CN(c1ccccc1)S(=O)(=O)c1cccc([N+](=O)[O-])c1` is higher in growth inhibition: 5.45% for the first, 24.3% for the second.

Going from `COc1ccccc1CC(=O)C(O)(C(F)(F)F)C(F)(F)F` to `O=C(NO)Oc1cccc2ccccc12`, the growth inhibition rises from -5.9% to -3.3%.

First: O=C(O)c1nc(N=Nc2ccc(S(=O)(=O)O)cc2)[nH]c1C(=O)O
Second: CC(=N\NS(=O)(=O)c1ccc(C)cc1)/C(C)=N/NS(=O)(=O)c1ccc(C)cc1
The growth inhibition of the first is lower: -2% for the first, 0.95% for the second.

First: Cc1ccc(S(=O)(=O)C(C#N)CCC(=O)c2ccc(Cl)cc2)cc1 (stereo not given)
Second: Cc1ccc(S(=O)(=O)C2c3nc4ccccc4cc3-c3nc4ccccc4nc32)cc1 (stereo not given)
The growth inhibition of the first is higher: 10.2% for the first, 7.95% for the second.

Compared with `CC(=O)/C(C)=N/Nc1ccccc1`, `C/C=C/C(=O)N1C(=O)OC[C@@H]1c1ccccc1` is higher in growth inhibition: -5.7% for the first, 53.6% for the second.

Compared with `N#C/C(=C\c1ccco1)C(N)=O`, `N#C/C(=C\c1ccc(C#N)cc1)C(=O)O` is lower in growth inhibition: 10.9% for the first, -14.4% for the second.

Going from `CCCCN=C1Nc2nc(=NCCCC)nc3c(Br)cc(Br)c(n23)N1` to `CNc1nc2c(C)ccc3[nH]c(NC)nc3c-2n1`, the growth inhibition falls from -4.9% to -41.4%.

First: Cc1c(CCC(C)C)oc2cc3oc(CCC(C)C)c(C)c3cc12
Second: Clc1ccc(-c2oc(-c3ccc(Cl)cc3)c3ccccc23)cc1
The growth inhibition of the first is higher: 6.3% for the first, -15.5% for the second.

First: ClC1=C(Cl)C2(Cl)C3C(c4ccc(I)cc4C4C3C3(Cl)C(Cl)=C(Cl)C4(Cl)C3(Cl)Cl)C1(Cl)C2(Cl)Cl (stereo not given)
Second: Nc1cccc(Cl)c1C(=O)O
The growth inhibition of the first is higher: 20.6% for the first, -25.8% for the second.

Going from `COc1ccc(Br)cc1C=Nc1ccccc1` to `O=[N+]([O-])c1ccc(-c2cc3ccccn3c2)cc1`, the growth inhibition rises from 9.05% to 11.8%.

First: CC(=O)OC/C=C(\C)CCC=C(C)C
Second: C/C(CC/C(C)=N/O)=N\O
The growth inhibition of the first is lower: -0.55% for the first, 11.6% for the second.

Going from `O=C(O)c1c(Br)c(Br)c(Br)c(Br)c1C(=O)Nc1ccc(Br)cc1` to `CC(=O)Nc1ccc(F)c(N)c1`, the growth inhibition falls from 2.75% to -9.1%.

Going from `Nc1nc(Cl)c2ncn(C3OC(CO)C(O)C3O)c2n1` (stereo not given) to `O=C1SCC(O)=C1/C=N/Nc1nc2ccccc2o1`, the growth inhibition rises from -5.2% to 13.2%.

Compared with `C=CCOC/C=C\CCOCC/C=C/COCC=C` (tested in a mixture with another compound), `CCCCCCCCC(O)C(O)CCCCCCCC(=O)OC` (stereo not given) is higher in growth inhibition: 2.45% for the first, 30.5% for the second.

Compared with `CC(=O)C1CCC2C3CC=C4CC(O)C=CC4(C)C3CCC12C` (stereo not given), `CC(=O)C1(SCCO)CCC2C3CCC4=CC(=O)CCC4(C)C3CCC21C` (stereo not given) is higher in growth inhibition: 5.1% for the first, 41.1% for the second.

Going from `OC(c1ccccc1)C(Cc1ccccc1)N1CCCCC1` (stereo not given) to `O=C(/C=C/C(=O)NCCc1ccccc1)NCCc1ccccc1`, the growth inhibition rises from 7.7% to 46.4%.

First: CC(=O)NC(CO)C(=O)NC(Cc1ccc(O)cc1)C(=O)NCC(N)=O (stereo not drawn) (Ac-Ser-Tyr-Gly-NH2; configuration not given here)
Second: CCOc1ccccc1C1=CCCCCC1
The growth inhibition of the first is higher: 10.9% for the first, -10% for the second.

First: N#CC12CC=C(c3ccccc3)N=C1NC(c1ccccc1)=CC2 (stereo not given)
Second: O=C(OCC(F)(F)C(F)(F)C(F)(F)C(F)(F)C(F)(F)C(F)F)OCC(F)(F)C(F)(F)C(F)(F)C(F)(F)C(F)(F)C(F)F
The growth inhibition of the first is lower: -1.65% for the first, -0.6% for the second.

For `O=C(COc1ccc(Cl)cc1)Oc1c(Cl)cc(Cl)cc1Cl`, the growth inhibition was 98.2% (active).
For `Nc1nc(-c2cc(Br)ccc2N=NN2CCOCC2)nc2ccc(Br)cc12`, the growth inhibition was 99% (active).
